Rows were chosen to be rich in hits. Some 9.4% of all compounds tested hit in one or more screens of this group.
ELG1 repair inh = blocks ELG1-dependent DNA repair in HEK293T cells; HEK293T ELG1-luciferase reporter, luminescence, 16 h; DNA damage induced by 5-fluorouridine; Potency, µM (titrated, usually from 46.1 µM), inactives show top-dose activity change, negative = inhibition, most hits filed as inhibitors; 2.3% of 330,000 active; note: % is set by controls: 0 for no effect and ±100 for the full control effect; nearly all actives have a fitted effect of over 55% in size
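HEK293T cells expressing luciferase-tagged ELG1 (2,000/well) received 5-Fluorouridine plus compound or DMSO for 16 hr at 37 °C. Luciferase was read by ONE-Glo luminescence after 30 min at room temperature.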
Rab9 prom act = activators of Rab9 promoter. Huh7 Rab9 promoter-luciferase reporter, luminescence, 24 h. Potency, µM (series often up to 9.22 µM), for the others: top-dose activation, negative = inhibition, most hits filed as activators. 2.8% of 320,000 active; note: % of control where 0% means no effect; nearly all actives have a fitted effect of over 60% in size
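Luminescence from Amplite-detected luciferase (10 minutes, ambient) reports Rab9 promoter activation. Before that, stable Rab9-luciferase Huh7 cells (1500/well, reduced-serum OP-MEM I plus 10% FBS) were exposed to compound for 24 hours at 37C.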
SMN2 splice up = SMN2 splice variant enhancement | Potency, µM (top dose mostly 46.1 µM), without a hit: at the top dose activity change, positive = activation, most hits filed as activators | HEK293 SMN2-luciferase splicing reporter, luminescence, 30-36 h | 2.8% of 210,000 active | AID 1458; note: % of control where 0% means no effect; nearly all actives have a fitted effect of over 55% in size
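qHTS luciferase splicing reporter: luminescence rises when SMN2 exon 7 is included in transfected HEK293 cells. Compound exposure lasted 30-36 h at 37C, with 4.5 mM final sodium butyrate as control, followed by a ONE-Glo read.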
ELG1 genotoxic = genotoxicity induction in ELG1-luciferase HEK293T cells. Potency, µM (titrated, usually from 46 µM), inactives show top-dose activity change, positive = activation, hits mostly activators. 1.3% of 330,000 active. HEK293T ELG1-luciferase reporter, luminescence, 16 h; note: % of control where 0% means no effect; nearly all actives have a fitted effect of over 60% in size
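Luminescence read-out: rising ELG1-luciferase signal, reflecting elevated ELG1 protein under genetic stress, flags genotoxic compounds. Cells were treated for 16 hr at 37 °C before ONE-Glo detection.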
NPC1 prom act = activators of NPC1 promoter; Huh7 NPC1 promoter luciferase reporter, 24 h; Potency, µM (highest dose often 9.22 µM), for the others: top-dose activation, actives largely listed as activators; 2.4% of 320,000 active; note: % of control where 0% means no effect; nearly all actives have a fitted effect of over 60% in size
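Luciferase expression driven by the NPC1 promoter was measured in stably transfected Huh7 cells after a 24 h compound incubation, using a luciferase reagent and a luminescence read.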
FLuc modulator = inhibits or activates purified firefly luciferase, miR-21 counter-screen | P08659 | purified FLuc, Km substrates, luminescence inhibition | 6.9% of 360,000 active | Potency, µM (top dose mostly 57.5 µM), for inactives: at the highest dose activity change, negative = inhibition, most hits filed as inhibitors;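 note: plate controls were vehicle for no effect and reference inhibitor for full effect; nearly all actives have a fitted effect of over 55% in size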
Target sequence (P08659 whole entry, looked up): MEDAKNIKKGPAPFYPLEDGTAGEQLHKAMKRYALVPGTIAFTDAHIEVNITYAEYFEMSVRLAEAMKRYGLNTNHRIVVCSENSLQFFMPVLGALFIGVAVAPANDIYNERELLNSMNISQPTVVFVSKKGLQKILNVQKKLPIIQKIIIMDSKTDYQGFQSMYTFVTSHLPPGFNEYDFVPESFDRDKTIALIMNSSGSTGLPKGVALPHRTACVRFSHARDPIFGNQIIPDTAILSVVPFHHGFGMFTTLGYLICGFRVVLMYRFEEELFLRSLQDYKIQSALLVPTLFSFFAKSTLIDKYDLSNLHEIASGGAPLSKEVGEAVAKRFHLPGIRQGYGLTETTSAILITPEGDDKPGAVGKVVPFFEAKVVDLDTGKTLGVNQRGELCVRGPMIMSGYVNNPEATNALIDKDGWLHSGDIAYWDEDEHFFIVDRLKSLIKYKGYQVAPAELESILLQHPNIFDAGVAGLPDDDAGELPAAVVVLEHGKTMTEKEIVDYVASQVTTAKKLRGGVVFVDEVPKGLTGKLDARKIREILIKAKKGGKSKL
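Purified P. pyralis luciferase, 10 nM final, with Km-level 10 uM D-luciferin and 10 uM ATP in 50 mM Tris acetate pH 7.5, 10 mM Mg acetate, 0.01% Tween-20, 0.05% BSA; 6-point qHTS titration about 60 µM downward; luminescence read.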
An asterisk follows results filed as active; u = inconclusive; x = not tested or not shown; [ ] = remark or other dose. Calls come from the whole dose curve; as a rule, active = well fitted curve in the direction sought with a large enough effect; inconclusive = small, poorly fitted or top-dose-only effect, or another doubt; inactive = no such curve, though single readings can be large; an effect the other way counts as inactive or inconclusive. Potency is the fitted concentration of half-maximal effect.

SMILES | ELG1 repair inh | Rab9 prom act | SMN2 splice up | ELG1 genotoxic | NPC1 prom act | FLuc modulator
CC(=O)c1ccc(OCCCC(=O)Nc2ccc3c(c2)OCCO3)cc1 | u | 9% | x | 16% | 1% | -2%
O=C(N/N=C/c1ccc(OCC(=O)N2CCCCC2)cc1)c1ccccc1O | u | 12% | 2% | 1% | 13% | 15µM*
COc1cccc(-c2cc(C(=O)Nc3ccc(F)cc3)[nH]n2)c1 | x | x | x | x | x | 1.7µM*
Cc1nc2c(-c3ccc(Cl)cc3)cnn2c(N)c1-c1ccc(F)cc1 | u | u | x | 6.5µM* | 15% | 1.7µM*
Cc1ccc(-c2cc(C(=O)NCC3CCCO3)no2)cc1 (stereo not drawn) | u | 2.8µM* | 10µM* | u | 2.5µM* | -17%[2.3 µM]
CC(=O)Cn1nnc2sc3c(c2c1=O)CCC(C(C)(C)C)C3 (stereo not drawn) | u | 2.8µM* | 21% | 3% | 3.5µM* | 21µM*
CCSc1nnc(NC(=O)c2cccnc2Cl)s1 | u | 11% | 18µM* | u | 18% | u
CN(CC(=O)Nc1ccc(F)cc1)C(=O)COC(=O)c1cccc(N(C)C)c1 | u | 1.4µM* | x | u | 2.2µM* | u
O=C(Nc1cccc(-c2nc3ccccc3[nH]2)c1)c1c(F)cccc1F | x | x | 10% | x | x | 12µM*
CC(=O)c1ccc(NC(=O)c2cc(C)nc3c2c(C)nn3-c2ccc(C)cc2)cc1 | x | x | x | x | x | 0%
O=C(CC1N=C2c3ccccc3N=C(SCc3cccc(Cl)c3)N2C1=O)NC1CCCCC1 (stereo not drawn) | x | x | x | x | x | 0%
COc1cccc2c1OCC(C(=O)OCc1cccnc1)=C2 | -2% | 1% | -4% | 4% | 0% | -14%
O=C(N/N=C/c1ccc[nH]1)c1c[nH]c2ccccc12 | u | -60% | x | 9% | -45% | 15µM*
COc1ccc2oc(-c3ccccc3)c(C(=O)O)c2c1 | 6% | -4% | x | 5% | -1% | -5%
COc1cccc(OCCSc2nc(N)cc(N)n2)c1 | -5% | u | -63% | u | u | 24µM*
COc1ccc(C#Cc2ccc3c(c2)c(=O)c2ccccc2n3C)cc1 | 19% | 15% | x | -3% | 16% | 12µM*
CC(=O)c1cc(Cl)ccc1OCC(=O)NC1CCCC1 | u | u | x | -1% | u | 17µM*
Cc1ccc(-c2nnc(SCC(=O)NCCC(C)C)nc2-c2ccc(C)cc2)cc1 | x | x | x | x | x | -14%
CCOC(=O)CCc1c(C)nc2cc(-c3cc(OC)cc(OC)c3)[nH]n2c1=O | x | x | -8% | x | x | 1%
O=C(Cc1ccc(-c2ccccc2)cc1)Nc1ncccc1O | u | u | x | u | u | 15µM*
CCC(=O)NNc1nc2c(F)cc(F)cc2s1 | 12% | 0% | 7% | 3% | -1% | 3%
CCOc1ccc(OCC)c(NC(=O)C2CCCN(S(=O)(=O)c3cc(Br)cc4c3N(C(=O)CC)CC4)C2)c1 (stereo not drawn) | x | x | 11% | x | x | 2%
Cc1ccc(C(=O)NC(Cc2c[nH]c3ccccc23)C(=O)O)cc1 (stereo not drawn) | 19% | 1% | 2% | 0% | 3% | u
CC(C)c1ccc(NC(=O)c2csnn2)cc1 | u | 1.8µM* | u | 1.2µM* | 1.6µM* | 2.1µM*
O=C(NCC1CCCO1)c1ccc(COc2ccccc2Br)cc1 (stereo not drawn) | -3% | -6% | -10% | 2% | 1% | 24µM*
SMILES | ELG1 repair inh | Rab9 prom act | SMN2 splice up | ELG1 genotoxic | NPC1 prom act | FLuc modulator
Oc1ccc2ccccc2c1/C=N/n1cnnc1 | 6% | 0% | 4% | 0% | -6% | -1%
COc1ccc(CNc2nc(-c3ccccc3OC)nc3ccccc23)c(OC)c1 | x | x | -43% | x | x | x
CC(C)NC(=O)c1nc2ccccc2s1 | u | -2% | x | u | 1% | u
COc1cccc(C(=O)NCCSc2ccc(C)cc2)c1 | 4% | -1% | -23% | 1% | -13% | -10%
c1csc(-c2nc(-c3ccc(-c4ccon4)s3)no2)c1 | u | 0.35µM* | x | 2.3µM* | 0.56µM* | 0.6µM*
CSc1ccc(/C=N/NC(=O)c2cc(O)cc(O)c2)cc1 | u | u | u | u | u | 9.5µM*
O=C(Nc1ccc(F)cc1)c1ccc(S(=O)(=O)N2CCOCC2)o1 | 16µM* | -4% | x | -6% | 3% | 3%
COC(=O)c1cc2sccc2n1Cc1c(C)cc(C)cc1C | x | x | 8% | x | x | 7%
O=C(/C=C/c1ccco1)Nc1ccccn1 | u | u | 8.9µM* | 8.2µM* | u | 6.7µM*
O=c1oc(CCO)cc2ccc(C#Cc3ccsc3)cc12 | u | 4µM* | x | u | u | u
CCOC(=O)c1cc(-c2ccc(C)cc2)n(CCCC(=O)Nc2cc(C)ccc2C)c1 | x | x | x | x | x | -5%
O=C(O)CCN1C(=O)/C(=C\c2cccc(OCC(=O)Nc3ccc(Cl)cc3)c2)SC1=S | u | 29% | x | 2% | 27% | 17µM*
Cc1ccc(C(=O)Nc2nc3ccc(S(C)(=O)=O)cc3s2)o1 | u | 2.5µM* | 4µM* | u | 2.8µM* | 3µM*
COc1ccc(Br)cc1CNC(=O)c1cc(=O)[nH]c2ccc(S(=O)(=O)N3CCCCC3C)cc12 (stereo not drawn) | x | x | x | x | x | 6%
CC(C)c1ccc(NC(=O)c2cccnc2)cc1 | u | 4µM* | u | 21µM* | u | 17µM*
O=C(c1ccccc1)c1cnc(-c2ccc(Cl)cc2)s1 | u | 0.32µM* | u | 2.6µM* | 0.35µM* | 0.34µM*
Cc1cccc(NC(=O)CN2CCc3cc4c(cc3C2C)OCCCO4)c1 (stereo not drawn) | 21µM* | -1% | x | -6% | -2% | 3%
COC(=O)c1cc(-c2ccccc2)on1 | 1% | 1% | 8% | 2% | -21% | 17µM*
COCCNC(=O)C1CC(c2ccc([N+](=O)[O-])cc2)=NO1 (stereo not drawn) | 4% | -6% | 13% | 2% | -2% | 4%

Screening results from PubChem BioAssay.
